The values that follow come from PubChem BioAssay (NCI).

About 83,000 compounds went through this panel and 20% of them were active in at least one assay; those are over-represented in the sample as a whole.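 The test compound was applied at a single concentration to cells in 96-well plates for 48 hours, and percent growth was recorded.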 Values without a mark were called inactive. The source made the active and inactive calls.

The subject of this assay is KM12 colon. Description: NCI-60 one-dose screen, 48 h (100 = growth as untreated, 0 = no growth, -100 = all killed). Particulars: 10 µM unless noted. The method, then:
Growth inhibition of the KM12 human tumor cell line is measured as a screen for anti-cancer activity. Cells are grown in 96 well plates and exposed to the test compound for 48 hours. Compounds are tested at a single concentration, which is 10^-5 M for most compounds. The reported endpoint is percent growth (GI% or GIPRCNT), where numbers from 0 - 100% represent growth inhibition, and numbers from -100% - 0 represent cell death. For example, a value of 40 represents 60% growth inhibition. A value of 0 means no net growth occurred over the course of the experiment. A value of -40 indicates 40% of cells at the beginning of the experiment died by the end of the experiment. A value of -100 means all cells are dead at the end of the experiment.
NCI-60 Human Tumor Cell Lines Screen was performed using the standard one-dose NCI protocol, which is described in more detail at https://dtp.cancer.gov/discovery_development/nci-60/default.htm.
Compounds with GIPRCNT values below 10 were considered active. Activity score was based on GIPRCNT using the following formula: […]
Score is 0 for GIPRCNT values of 100 or above, 50 for GIPRCNT values of 0, and 100 for GIPRCNT values of -100.
For `CCNc1ccc(-c2nc3ccccc3n3cccc23)cc1`, the growth is 72.8%.

On to `O=C(Nc1cc(Cl)ccc1O)c1cccc(Nc2ccnc(C(F)(F)F)c2)c1`, for which the growth was 36.5%.

Regarding `COc1ccc(/C=C2\CN(C(=O)C(Cl)Cl)C/C(=C\c3ccc(OC)cc3)C2=O)cc1`, the growth was -70.3% (active).

As for `C=C(C)[C@@H]1CC[C@]2(C(=O)N3CCN(C)CC3)CC[C@]3(C)[C@H](CC[C@@H]4[C@@]5(C)CC[C@H](OC(=O)c6ccccc6C(=O)O)C(C)(C)[C@@H]5CC[C@]43C)[C@@H]12`, the growth was 106%.

For the compound `COC(=O)c1cc(Br)ccc1O`, the growth was 126%.

On to `COc1ccc(NC(=O)Nc2ccc(OCCCCCC(=O)NO)cc2)cc1`, for which the growth was 103%.

`COc1ccc(/C=C(/C(=O)n2cnnn2)c2cc(OC)c(OC)c(OC)c2)cc1`: the growth is 17.7%.

Turning to `Clc1ccc(-c2cc(-c3ccccc3)nc(NCCNc3ccnc4cc(Cl)ccc34)n2)cc1`, the growth is -5.53% (active).

For `O=C(Nc1ncc(Cc2cc(C(F)(F)F)ccc2Cl)s1)c1cccs1`, the growth was 29.5%.

Consider `Nc1nc(NC(=O)Nc2ccc(C(=O)O)cc2)nn1-c1ccc(S(N)(=O)=O)cc1`, for which the growth was 89.6%.

In the case of `COc1ccc2c(c1)/C(=N/c1n[nH]c(=S)s1)C(=O)N2`, the growth is 89%.

With `N#C/C(=C\c1ccc([N+](=O)[O-])cc1)n1nnc2cc(F)c(F)cc21`, the growth is 3.75% (active).

For the compound `O=C(CCCCCCN1CC(=O)N2[C@H](c3ccc(Br)cc3)c3[nH]c4ccccc4c3C[C@@H]2C1=O)NO`, the growth was 60.9%.

For the compound `C#CC#CC#CC#CC#CC#CC#CC#CCC1OC[C@H](COC(=O)O[C@@H](C(=O)O[C@H]2C[C@@]3(O)[C@@H](OC(=O)c4ccccc4)[C@@H]4[C@]5(OC(C)=O)CO[C@@H]5C[C@H](O)[C@@]4(C)C(=O)[C@H](OC(C)=O)C(=C2C)C3(C)C)[C@@H](NC(=O)c2ccccc2)c2ccccc2)O1` (stereo not given in full), the growth is 10.8%.

For `COc1cc(-c2nc3sccn3c2-c2ccnc(NCCNS(=O)(=O)c3ccc(Cl)cc3)n2)ccc1F`, the growth is 17%.

Turning to `CCN(CC)CCCOc1ccc2ncnc(Nc3ccc(Oc4cccc(C(F)(F)F)c4)c(Cl)c3)c2c1`, the growth was -24.3% (active).

Regarding `NC(=O)c1c(NC(=O)c2cccc(C(F)(F)F)c2)sc2c1CCC(=O)C2`, the growth was 0.496% (active).

`COC(=O)c1nc(-c2ccccc2)oc1S(=O)(=O)NCC(c1ccc(Cl)cc1)N1CCOCC1` (stereo not given): the growth is 89%.

For `Cc1c2ccncc2c(C)c2c1c1cc(CO)ccc1n2C`, the growth is 9.22% (active).

`Cc1nc2ccccc2c(/C=C/c2ccccc2)c1C(=O)/C=C/c1ccccc1`: the growth is 11.6%.

As to `CN(CCC(=O)c1ccccc1)CCC(=O)c1ccccc1`, the growth was 98.7%.

In the case of `CC(=O)OC(c1ccccc1)C1CCOC1=O` (stereo not given), the growth was 106%.

For the compound `CC[C@]12C=CCN3CC[C@@]4(c5ccc(OC)cc5N(C)[C@H]4[C@@](O)(C(=O)OC)[C@@H]1OC(=O)CCC[P+](c1ccccc1)(c1ccccc1)c1ccccc1)[C@@H]32`, the growth was -27.2% (active).

`Cc1ccc(-c2nc(SCc3nc4cc(Cl)c(Cl)cc4[nH]3)[nH]c(=O)c2C#N)cc1`: the growth was 96.6%.

Regarding `Cc1nn(-c2ccccc2)c(N)c1N=C1NC(=O)/C(=C/c2ccc(Br)cc2)S1`, the growth was 76%.

Regarding `CN(C)CCCNC(=O)c1cncnc1Nc1ccc(OCc2cccc(F)c2)c(Cl)c1`, the growth was -32.1% (active).

For `C=C(CNCCO)[C@@H]1CC[C@]2(CO)CC[C@]3(C)[C@H](CC[C@@H]4[C@@]5(C)CCC(N)C(C)(C)[C@@H]5CC[C@]43C)[C@@H]12` (stereo not given in full), the growth was 25.2%.

As for `Cc1ccc(-c2nc3nc(-c4ccccc4)nc(N4CCCN(S(C)(=O)=O)CC4)c3o2)cc1`, the growth was 86.8%.

On to `Cc1[nH]c(C2CC(c3ccc(C(F)(F)F)c(F)c3)=NN2c2ccccc2)c(C)c1C(=O)NCC(F)(F)F` (stereo not given), for which the growth was 87.5%.

With `C/C(=N\O)[C@@H]1CC[C@]2(CO)CC[C@]3(C)[C@H](CC[C@@H]4[C@@]5(C)CCCNC(C)(C)[C@@H]5CC[C@]43C)[C@@H]12`, the growth is 83.6%.

Take `CCc1n(Cc2ccc3ccccc3n2)cc[n+]1Cc1ccc2ccccc2n1`: the growth was 12.2%.

Turning to `O=C(CCl)NNc1nccc(Nc2ccc(S(=O)(=O)Nc3ccncc3)cc2)n1`, the growth is 62%.

For `O=C(Nc1ncc(Cc2ccccc2)s1)c1ccc2c(c1)OCCCO2`, the growth is 16.4%.

For the compound `Oc1ccc(/C=C/c2ccc(O)cc2)cc1`, the growth is 45.5%.

As to `CCN(CC)CCN1C(=O)c2c(c(C)c3c(oc4ccc(OC)cc43)c2C)C1=O`, the growth was 99.5%.

Turning to `CC1(C)NCCC[C@]2(C)[C@H]3CC[C@H]4[C@H]5[C@H](C(=O)/C=C/c6cccnc6)CCC[C@]5(CO)CC[C@@]4(C)[C@]3(C)CC[C@@H]12`, the growth was 39.8%.

`Cc1nc2c(=O)nc3s/c(=C\c4ccco4)c(=O)n3c2nc1C`: the growth was 105%.

Regarding `CN1CCN(c2ccc(NC(=O)c3cncnc3Nc3ccc(OCc4cccc(F)c4)c(Cl)c3)cc2)CC1`, the growth is 75.8%.

Consider `COc1cccc(CNc2c3ccccc3nc3ccccc23)c1`, for which the growth was 35.9%.

Take `C=C1C(=O)O[C@H]2[C@H]1CC/C(COC(=O)/C=C\C(=O)NCc1ccc(Cn3c(=O)sn(CCCCC)c3=O)cc1)=C\CC[C@@]1(C)O[C@@H]21`: the growth was 98.8%.
